# In the supplement of paper PMC6555819:
# Test system: PXR:RXRa (NR concentration 270 nM, RXRa partner concentration 90 nM)
# Assay: PBM binding z-score (relative to random genomic background probes); higher = stronger binding; sequences stand for … in GC…GCGATTGACAGCGTAGAATGAAGG
# Procedure, shortened: (§1)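 Binding z-scores take random background probes as their reference. They come from custom Agilent 4×180K protein-binding microarrays incubated 1 h with ligand-free nuclear receptor dimers, with antibodies against each partner (one per run) detecting binding. Scanned fluorescence was regression-normalized.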
row,Sequence,PBM binding z-score
1,TCTTGTAGGTCAGCAGGTTAAGAAAGCTGGCCAA,1.95
2,TAGCCTAGGTCATTCAGGGCCCAGTATAGAAAGC,1.88
3,AATATAGGGTCACTAGGCCAGAGTAGGTACGAAT,3.05
4,CCTCCGAGGACAACAGGAGGTCAGAGCTGCCAGA,2.17
5,CCTAGCTGGTCAAGGTCACACACGCTATAGGTAC,4.03
6,ATCGAAAGGTCGTCAGGTGAGTATACAGAAAGGC,3.04
7,ATCGAAAGGTCGTGAGGTGAATATACAGAAAGGC,3.53
8,TGAATGAGGTTATAAGAGCAGGGAACGTTGCAAA,0.661
9,CCTAGTTGGCCAGGAGGTCACACACCGGATATGA,4.27
10,AGTCAAAGTTCACTAGGTAACGTCAGATTCAGCT,3.97
11,AGAACGAGGGCACGCTGAGTAGATAGCAGAGTAG,0.201
12,TCAGACAGGTGATGGTAACTCAGGTACGCAGTCG,0.333
13,CCTCGGAGGACAAGAGGAGGTCAGAGCTGCCAGA,1.71
14,ATATGTAGGTTATCGGGTAATTCAGTTTGCGCAT,1.23
15,GCTATTAGTTGAAAGCGCAACCGAATGATTCTCG,-0.405
16,CGGCAAAGTTCAAGGTAACGTAACAGAAAGCAGC,4.05
17,ATACCAAGGTGATCGTGAGGTTGTTGATACTAAC,0.741
18,ACAGACAGGTGAGTGAAGGTACCTCAGCTGGACG,-0.854
19,GGAACGACGGCATTCGAGTTGATAGCATGGCGAT,-0.589
20,TCGCGTAGGTTACCAATGGGGCATTCAGCTTTCT,0.0701

row,Sequence,PBM binding z-score
1,TTACCAAGGTAAGCTGAGGTCGTTGATCCAACTC,3.52
2,CCTACTGGGCCACGAAAGGTCAGTGATTCAGTGA,3.42
3,GCTTCTAGATCAAGGTTAAGAAAGACTAAGCTAA,0.437
4,ACGATTAGTTGAGACGAGGGCAACCGATAGGTTG,1.11
5,ATATGTAGGTGAGCTGGGGTCATTCAGACTAGGC,6.35
6,CCTAGTTGGTCAGGAGGTCTCACACCGGATATGA,-0.0259
7,CTCGAAAGGTCGTGCTCAGGTGAGGATACCAAAC,3.15
8,CCGGCTGGGGCAAGGTTACCATAACGCACAGCCA,0.337
9,CCGACTGGGGCATAAGGTTACCATAAGCCAGCCC,0.164
10,GCGACTGGGGCACAGCAGGTTACCATAAGGTTGG,0.113
11,AGTCAAAGTTAAGGACGAGGTAACGTAAAGCACG,-0.127
12,CGTCCAAGGTCAACGTCAGTGAAAGAGACTCGAA,3.66
13,ACAGACAGGTGAGTGAATGTAACTCAGCTGGACG,-0.136
14,GCTGCTAGGTCAACTGATGGTCAGATAAAGCTCG,1.8
15,TGAATGAGGTTATAGGATCAGGGAACGTTGCAAA,1.05
16,TAGTCTAGGTCATTGGGCCAGTATAGTACGCATC,1.95
17,CCAACTGGGCCAAAGGTCATTGATTCCAATGCTC,5.33
18,AGCCAAAGTTCATCTAGGTAACGTAAGATATGCT,5.16
19,TCATATAGGTCATACAGGTGAAAGTCGGCATCTA,3.62

# Test system: PXR homodimer (NR concentration 270 nM)
# Assay: as above
# Procedure, shortened: as §1
row,Sequence,PBM binding z-score
1,TCTTGTAGGTCAGCAGGTTAAGAAAGCTGGCCAA,-0.0454
2,TAGCCTAGGTCATTCAGGGCCCAGTATAGAAAGC,-0.155
3,AATATAGGGTCACTAGGCCAGAGTAGGTACGAAT,0.508
4,CCTCCGAGGACAACAGGAGGTCAGAGCTGCCAGA,0.291
5,CCTAGCTGGTCAAGGTCACACACGCTATAGGTAC,1.43
6,ATCGAAAGGTCGTCAGGTGAGTATACAGAAAGGC,0.936
7,ATCGAAAGGTCGTGAGGTGAATATACAGAAAGGC,0.656
8,TGAATGAGGTTATAAGAGCAGGGAACGTTGCAAA,-0.193
9,CCTAGTTGGCCAGGAGGTCACACACCGGATATGA,1.23
10,AGTCAAAGTTCACTAGGTAACGTCAGATTCAGCT,3.07
11,AGAACGAGGGCACGCTGAGTAGATAGCAGAGTAG,-0.149
12,TCAGACAGGTGATGGTAACTCAGGTACGCAGTCG,0.496
13,CCTCGGAGGACAAGAGGAGGTCAGAGCTGCCAGA,-0.0509
14,ATATGTAGGTTATCGGGTAATTCAGTTTGCGCAT,1.15
15,GCTATTAGTTGAAAGCGCAACCGAATGATTCTCG,-0.357
16,CGGCAAAGTTCAAGGTAACGTAACAGAAAGCAGC,2.11
17,ATACCAAGGTGATCGTGAGGTTGTTGATACTAAC,0.299
18,ACAGACAGGTGAGTGAAGGTACCTCAGCTGGACG,-0.592
19,GGAACGACGGCATTCGAGTTGATAGCATGGCGAT,-0.529
20,TCGCGTAGGTTACCAATGGGGCATTCAGCTTTCT,-1.03

row,Sequence,PBM binding z-score
1,TTACCAAGGTAAGCTGAGGTCGTTGATCCAACTC,0.144
2,CCTACTGGGCCACGAAAGGTCAGTGATTCAGTGA,0.0598
3,GCTTCTAGATCAAGGTTAAGAAAGACTAAGCTAA,0.0298
4,ACGATTAGTTGAGACGAGGGCAACCGATAGGTTG,0.466
5,ATATGTAGGTGAGCTGGGGTCATTCAGACTAGGC,3.01
6,CCTAGTTGGTCAGGAGGTCTCACACCGGATATGA,0.521
7,CTCGAAAGGTCGTGCTCAGGTGAGGATACCAAAC,0.182
8,CCGGCTGGGGCAAGGTTACCATAACGCACAGCCA,-0.654
9,CCGACTGGGGCATAAGGTTACCATAAGCCAGCCC,-0.32
10,GCGACTGGGGCACAGCAGGTTACCATAAGGTTGG,-0.29
11,AGTCAAAGTTAAGGACGAGGTAACGTAAAGCACG,0.18
12,CGTCCAAGGTCAACGTCAGTGAAAGAGACTCGAA,0.793
13,ACAGACAGGTGAGTGAATGTAACTCAGCTGGACG,0.0208
14,GCTGCTAGGTCAACTGATGGTCAGATAAAGCTCG,-0.238
15,TGAATGAGGTTATAGGATCAGGGAACGTTGCAAA,0.148
16,TAGTCTAGGTCATTGGGCCAGTATAGTACGCATC,0.361
17,CCAACTGGGCCAAAGGTCATTGATTCCAATGCTC,1.49
18,AGCCAAAGTTCATCTAGGTAACGTAAGATATGCT,6.7
19,TCATATAGGTCATACAGGTGAAAGTCGGCATCTA,1.06
